Measurements from PubChem BioAssay (NCATS).
Records with an inconclusive call do not appear. Active and inactive are the calls of the source. Calls come from the whole dose curve; as a rule, active = well fitted curve in the direction sought with a large enough effect; inconclusive = small, poorly fitted or top-dose-only effect, or another doubt; inactive = no such curve, though single readings can be large; an effect the other way counts as inactive or inconclusive.

Columns and labels:
[1] = qHTS for compounds that reverse cellular toxicity of Amyloid beta (A-beta) peptide in yeast: LOPAC Validation Assay (AID 720559)
Summary of the method: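 Activity is expressed relative to DMSO and an equimolar ferric chloride/clioquinol mix. Compounds were pinned into medium with A-beta-expressing yeast, grown 48 hr at 30 C, then read by absorbance at 600 nm.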

[2] = qHTS for Activators of Parkin Expression: LOPAC Validation Assay (NLuc Reporter) (AID 720572)
Summary of the method: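 Compound effects on Parkin promoter activity were measured as NanoLuc luminescence after 24 h at 37 C. The neuronal reporter line also carried FLuc, which was read first. LOPAC compounds were tested at 7 concentrations, with normalization to DMSO (0%) and positive control (100%).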

[3] = qHTS for Activators of Parkin Expression: LOPAC Validation Assay (FLuc Reporter) (AID 720573)
Summary of the method: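 A neuronal cell line harbouring FLuc and NLuc reporters behind the Parkin promoter was exposed to compounds for 24 h. Firefly luciferase signal, measured after 10 min with detection reagent, was scaled to DMSO and positive-control wells.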

Measured: Potency

O=S(=O)(c1cccc2c(Cl)cccc12)N1CCCNCC1
inactive: all assays above

N#Cc1cc([N+](=O)[O-])c2sc(C(N)=O)[n+]([O-])c2c1
inactive: all assays above

Cc1nc2c(OCc3ccccc3)cccn2c1CC#N
inactive: all assays above

CC[N+](CC)(CC)CC(=O)Nc1c(C)cccc1C
inactive: all assays above

C#CC(N)CCC(=O)O (stereo unspecified)
inactive: all assays above

C=CCNc1ncnc2ccc(Br)cc12
inactive: all assays above

C=C(C)C1CC=C(C(=O)O)CC1 (stereo unspecified)
inactive: all assays above

CC(=O)O[C@H]1Cc2ccccc2N(C(N)=O)c2ccccc21
inactive: all assays above

COC(=O)C1=C(C)NC(C)=C([N+](=O)[O-])C1c1ccccc1C(F)(F)F (stereo unspecified)
inactive: all assays above

CCCCCCC(=O)OC1CC(C)(C)NC(C)(C)C1
inactive: all assays above

CC(C)NCC(O)COc1ccc(CC(N)=O)cc1 (stereo unspecified)
inactive: all assays above

O=C(O)c1ccccc1Nc1ccccc1
inactive: all assays above

COc1cc([C@@H]2c3cc4c(cc3[C@H](O)C3COC(=O)[C@@H]32)OCO4)cc(OC)c1OC (stereo partly specified)
inactive: all assays above

Cc1nc(N=Nc2cc(S(=O)(=O)O)c3cc([N+](=O)[O-])cc(S(=O)(=O)O)c3c2)c(COP(=O)(O)O)c(C=O)c1O
inactive: all assays above

CCN(CC)CCCCCCCCOC(=O)c1cc(OC)c(OC)c(OC)c1
inactive: all assays above

Nc1nc2[nH]c(=O)cnc2c(=O)[nH]1
inactive: all assays above

CC(=O)NCCc1c[nH]c2ccc(O)cc12
inactive: all assays above
